The source of these data is PubChem BioAssay (Tox21).

Records with an inconclusive call do not appear. A call without a number means that no potency is given here. Active and inactive are the calls of the source. The call rests on the fitted dose curve.

For the assay, the target named is Beta-2 adrenergic receptor (Homo sapiens) (UniProt P07550). Description: Adrenergic beta2 receptor (ADRB2) small molecule agonists, cell-based qHTS assay (AID 1963593). The essentials: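 CHO cells stably over-expressing ADRB2 were plated overnight at 37C, then dosed with compounds plus a stimulation mix containing 100uM IBMX and 25uM Ro-20-1724 for 0.5hr at room temperature. cAMP was measured by HTRF competition, 1hr.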
Chain of Beta-2 adrenergic receptor (Homo sapiens) (P07550 whole entry, looked up): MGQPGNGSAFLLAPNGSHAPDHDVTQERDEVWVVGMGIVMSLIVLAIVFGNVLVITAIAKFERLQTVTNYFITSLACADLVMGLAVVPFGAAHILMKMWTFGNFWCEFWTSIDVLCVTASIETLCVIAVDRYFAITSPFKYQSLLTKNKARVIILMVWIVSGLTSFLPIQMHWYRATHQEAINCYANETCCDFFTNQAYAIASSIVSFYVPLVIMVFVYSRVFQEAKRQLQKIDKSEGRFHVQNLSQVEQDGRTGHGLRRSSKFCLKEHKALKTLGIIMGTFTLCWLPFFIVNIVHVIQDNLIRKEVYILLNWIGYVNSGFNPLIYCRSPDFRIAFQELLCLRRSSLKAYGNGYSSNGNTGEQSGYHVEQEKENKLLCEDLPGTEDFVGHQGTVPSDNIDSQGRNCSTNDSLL
Potency means the concentration at half of the fitted maximal effect.

Turning to `Cc1cc(OI)c(C(C)C)cc1-c1cc(C(C)C)c(OI)cc1C`, the Potency result was “inactive”.
For `C=CC(=O)OCCOCCOC(=O)C=C`, the Potency result is “inactive”.
Next, `CC1(C)Cc2cccc(N)c2O1`: “inactive”; `CC(=O)Oc1ccc(C2(c3ccc(OC(C)=O)cc3)C(=O)Nc3ccccc32)cc1`: “inactive”.
Next, `CC/C=C\CCOC(=O)c1ccccc1O`: “inactive”; `CCC(C)CCCC(C)(C)O` (centres undefined): “inactive”; `Nc1cc(C(F)(F)F)ccc1S`: “inactive”.
In the case of `CCCSS/C(CCO)=C(\C)N(C=O)Cc1cnc(C)nc1N`, the Potency result is “inactive”.
Next, `CCc1ccc(CC)cc1`: “inactive”.
The result for `C#Cc1ccc(-c2ccccc2F)cc1` reads “inactive”; that for `O=C(O)Cc1cn(-c2ccccc2)nc1-c1ccc(Cl)cc1`, “inactive”; that for `OC1(c2ccccc2)CCNCC1`, “inactive”.
Next, `OCCCO`: “inactive”; `CN1CCCCC1CCN1c2ccccc2Sc2ccc(S(C)=O)cc21` (centres undefined): “inactive”.
For the compound `O=[N+]([O-])c1ccc(CO)cc1`, the Potency result is “inactive”.
On to `C=CCN1CCc2nc(N)sc2CC1`, for which the Potency entry was “inactive”.
Next, `NCCCC[C@H](N[C@@H](CCc1ccccc1)C(=O)O)C(=O)N1CCC[C@H]1C(=O)O`: “inactive”; `CCN1CCC[C@H]1CNC(=O)c1cc(S(N)(=O)=O)ccc1OC`: “inactive”.
`O=C1CC2(CCCC2)CC(=O)N1CCNCC1COc2ccccc2O1` (centres undefined): the Potency entry is “inactive”.
With `C#CCN[C@@H]1CCc2ccccc21`, the Potency is 29.8 µM (active).
Next, `Oc1cc2ccccc2cc1O`: “inactive”; `C[C@]1(Cn2ccnn2)[C@H](C(=O)O)N2C(=O)C[C@H]2S1(=O)=O`: “inactive”; `CCOC(=O)OCC/C(SC(=O)OCC)=C(\C)N(C=O)Cc1cnc(C)nc1N`: “inactive”.
Next, `C=CC(=O)OCC(CO)(COCC(COC(=O)C=C)(COC(=O)C=C)COC(=O)C=C)COC(=O)C=C`: 30.3 µM (active).
The result for `Cc1ccc2c(c1)C(=O)c1ccccc1C2=O` reads “inactive”.
For the compound `C/C=C/C(=O)CC`, the Potency entry was “inactive”.
Next, `CO/N=C(\C(=O)O)c1csc(NC(=O)CCl)n1`: “inactive”; `CCCCCCOc1ccc(N)cc1`: “inactive”.
Next, `Cc1nc2ccccc2n1Cc1ccc(Cl)cc1`: “inactive”; `C[N+]1(C)CCCC(OC(=O)C(O)(c2ccccc2)c2ccccc2)C1` (centres undefined): “inactive”; `O=C1CCCCCCCCCCCCCC1`: “inactive”.
On to `Nc1cccc(S(=O)(=O)c2cccc(N)c2)c1`, for which the Potency entry is “inactive”.
Regarding `O=C1c2ccccc2C(=O)c2cc(O)ccc21`, the Potency entry is “inactive”.
Next, `CCCC(=O)OC(=O)CCC`: “inactive”.
For the compound `CC1(C)S[C@@H]2[C@H](NC(=O)Cc3ccccc3)C(=O)N2[C@H]1C(=O)O` (tested in a mixture with another compound), the Potency result was “inactive”.
Next, `C=CCn1c(=O)n(CC=C)c(=O)n(CC=C)c1=O`: “inactive”; `CC(=O)CC(=O)OC(C)(C)C`: “inactive”.
Turning to `CC[C@H]1OC(=O)[C@H](C)[C@@H](O[C@H]2C[C@@](C)(OC)[C@@H](O)[C@H](C)O2)[C@H](C)[C@@H](O[C@@H]2O[C@H](C)C[C@H](N(C)C)[C@H]2O)[C@](C)(OC)C[C@@H](C)C(=O)[C@H](C)[C@@H](O)[C@]1(C)O`, the Potency result is “inactive”.
Next, `Nc1ccc(S(=O)(=O)O)c(N)c1`: “inactive”.
The result for `O=C(NCC1CN(c2ccc(N3CCOCC3=O)cc2)C(=O)O1)c1ccc(Cl)s1` (centres undefined) reads “inactive”.
Consider `COc1ccc(CN2CCN(C(c3ccc(F)cc3)c3ccc(F)cc3)CC2)c(OC)c1OC`, for which the Potency entry is “inactive”.
Regarding `Cc1ccc(C(=O)c2ccc(CC(=O)O)n2C)cc1`, the Potency entry is “inactive”.
The result for `COc1ccc([C@@H]2Sc3ccccc3N(CCN(C)C)C(=O)[C@@H]2OC(C)=O)cc1` reads “inactive”; that for `Cc1cccc(Nc2ccncc2S(=O)(=O)NC(=O)NC(C)C)c1`, “inactive”.
Next, `C=C/C(C)=C/C/C=C(\C)CCC=C(C)C`: “inactive”; `Cc1ccc(C(=O)Oc2ccc(C(O)CNC(C)(C)C)cc2OC(=O)c2ccc(C)cc2)cc1` (centres undefined): 0.0841 µM (active).
As for `NS(=O)(=O)Cc1noc2ccccc12`, the Potency result was “inactive”.
The result for `NS(=O)(=O)c1cc(-c2nn[nH]n2)c(NCc2cccs2)cc1Cl` reads “inactive”; that for `C[N+]12CCC(CC1)C(OC(=O)C(O)(c1ccccc1)c1ccccc1)C2` (centres undefined), “inactive”.
